From PubChem BioAssay (NCI)
The panel holds about 79,000 compounds, 15% with a hit somewhere; the sample as a whole holds those more often. No stated cut-off is given here; in the data, active means growth inhibition above about 70%; inactive means the rest.

Legend:
[1] = NCI Yeast Anticancer Drug Screen. Data for the rad50 strain (AID 155);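 further: 0% = growth of vehicle-only cultures of the same strain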; conditions: S. cerevisiae rad50 strain growth inhibition; at 50.0 µM; stronger effect = higher value
Summary of the method: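 Relative growth inhibition (compound vs vehicle) was measured in yeast with a defined repair-gene alteration.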

[2] = NCI Yeast Anticancer Drug Screen. Data for the mec2-1 strain (AID 157); conditions: S. cerevisiae mec2-1 strain, at 50.0 µM, stronger effect = higher value
Summary of the method: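 Vehicle-treated cultures served as reference for growth inhibition of compound-exposed mec2-1 yeast.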

[3] = NCI Yeast Anticancer Drug Screen. Data for the sgs1 mgt1 strain (AID 161);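 further: 0% = growth of cultures given vehicle only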; conditions: S. cerevisiae sgs1 mgt1 strain, at 50.0 µM, stronger effect = higher value
Summary of the method: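 Genetically altered yeast, compound exposure, growth inhibition relative to vehicle.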

[4] = NCI Yeast Anticancer Drug Screen. Data for the cln2 rad14 strain (AID 165);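 further: 0% = growth equal to vehicle treated cultures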; conditions: S. cerevisiae cln2 rad14 strain, at 50.0 µM, stronger effect = higher value
Summary of the method: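 Each compound was tested on cln2 rad14 yeast. Inhibition of growth was calculated against vehicle-exposed controls.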

[5] = NCI Yeast Anticancer Drug Screen. Data for the bub3 strain (AID 167); conditions: S. cerevisiae bub3 mutant strain, at 50.0 µM, stronger effect = higher value
Summary of the method: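 Screening used yeast with an engineered genetic alteration affecting cell cycle control. Compound-exposed cultures were compared with vehicle cultures, and reduced growth was taken as inhibition.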

[6] = NCI Yeast Anticancer Drug Screen. Data for the mlh1 rad18 strain (AID 175); conditions: S. cerevisiae mlh1 rad18 strain growth inhibition; at 50.0 µM; stronger effect = higher value
Summary of the method: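 Vehicle-treated cultures served as the reference for growth inhibition in a yeast strain carrying DNA damage repair alterations exposed to each compound.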

Measured: growth inhibition

CC(C)(CN1CCCCC1)C(=O)/C=C/c1ccc(Cl)cc1
inactive: [1] 34.6% | [2] 11.9% | [3] 36.2% | [4] 38.5% | [5] 12.6% | [6] 46.7%

C[n+]1cccc2cc([N+](=O)[O-])ccc21
inactive: [1] -21.6% | [2] -6.8% | [3] 4.35% | [4] -77.7% | [5] 3.9% | [6] -13.3%

O=C(OC(CN1CCCCC1)CN1CCCc2ccccc21)C(O)C(O)C(O)(CO)C(=O)OC(CN1CCCCC1)CN1CCCc2ccccc21 (stereo unspecified)
inactive: [1] 15.4% | [2] 7.05% | [3] 43.8% | [4] 1.8% | [5] 7.95% | [6] 41.1%

C/C(=N\N=C(/C)c1ccc(-c2ccccc2)cc1)c1ccc(-c2ccccc2)cc1
inactive: [1] 1.2% | [2] -27.8% | [3] 19.1% | [4] 2.2% | [5] 20.8% | [6] 13.3%

[N-]=[N+]=Nc1ccccc1C(=O)NCCCNC(=O)c1ccccc1N=[N+]=[N-]
inactive: [1] -0.25% | [2] -23.1% | [3] 25% | [4] 1.8% | [5] 19.4% | [6] 16%

O=C(O)c1sccc1-c1cccc2ccccc12
inactive: [1] 0.5% | [2] 18.6% | [3] 10.9% | [4] -13.3% | [5] -15.6% | [6] -11.8%

CC(O[Si](C)(C)C(C)(C)C)[C@H](NC(=O)OCC(Cl)(Cl)Cl)C(=O)O (stereo partly specified)
inactive: [1] -9.6% | [2] -27.8% | [3] -17.1% | [4] 26.1% | [5] -45% | [6] -14.8%

COc1ccc(Nc2nc(NS(=O)(=O)c3cc(C)c(Cl)cc3S)n[nH]2)cc1
inactive: [1] 23.4% | [2] 27.9% | [3] 3.65% | [4] 24.9% | [5] 16.9% | [6] -4.9%

CN1CCc2c1nc(-c1ccc(Cl)cc1)c1c2N(C)CC1
inactive: [1] 5.15% | [2] 1.5% | [3] 0% | [4] 9% | [5] -9.55% | [6] -7.35%

Cc1ccc(NC(=O)c2ccc(Cl)cc2)cc1Cl
inactive: [1] 18.9% | [2] 1.35% | [3] 2.95% | [4] -9.65% | [5] 13.8% | [6] -2.3%

COc1ccc(C(=O)/C=C/c2cc(C(C)(C)C)c(O)c(C(C)(C)C)c2)cc1
inactive: [1] 17.4% | [2] -1.2% | [3] 14.6% | [4] 25.4% | [5] 7.8% | [6] 18.2%

CC(C)(C#CCOC(=O)c1ccc([N+](=O)[O-])cc1)OC(=O)c1ccc([N+](=O)[O-])cc1
inactive: [1] 9.25% | [2] -3.7% | [3] 18.5% | [4] 32.1% | [5] 1.5% | [6] 5.35%

CC(CO)(CO)CN1CCCCC1
inactive: [1] -2.25% | [2] 5.2% | [3] -1.85% | [4] -36.5% | [5] -12.4% | [6] 1.8%

COC(=O)CCCCCCC/C=N/Nc1ccc([N+](=O)[O-])cc1[N+](=O)[O-]
inactive: [1] 6.9% | [2] 22% | [3] 4.7% | [4] 8.85% | [5] 7.3% | [6] 17.4%

CC1=CC2=NCC(O)CN2C=C1 (stereo unspecified)
inactive: [1] -4.2% | [2] 28.6% | [3] 9.25% | [4] 12.8% | [5] 14.4% | [6] 2.2%

Cc1cc(O)c(C(c2ccccn2)c2c(O)cc(C)[nH]c2=O)c(=O)[nH]1
inactive: [1] -4.85% | [2] 6.15% | [3] -7.9% | [4] -2.55% | [5] -0.25% | [6] 5%

CN(/N=C/c1ccnc2ccccc12)c1ccc([N+](=O)[O-])cc1[N+](=O)[O-]
inactive: [1] -31.3% | [2] -10.9% | [3] -19.5% | [4] 8.1% | [5] -6.95% | [6] -12.6%

CC(C)N1C(=O)c2ccccc2C1=O
inactive: [1] 26.8% | [2] 22.1% | [3] 14.7% | [4] 19.8% | [5] 15.1% | [6] 14.3%

COc1cc2ccccc2ccc1=O
inactive: [1] 13.4% | [2] 7.95% | [3] -6.45% | [4] -3.55% | [5] 13.6% | [6] 4.5%

N#CCCC(CCC#N)(CCC(CCC#N)(CCC#N)[N+](=O)[O-])[N+](=O)[O-]
inactive: [1] -4.05% | [2] 11% | [3] 10.8% | [4] -11.6% | [5] 8.8% | [6] 6.3%

Cc1nc(-c2cccnc2)sc1C(=O)/C=C/c1cccc([N+](=O)[O-])c1
inactive: [1] 27.1% | [2] 10.6% | [3] 23.9% | [4] 32.2% | [5] 5.6% | [6] 38.9%

COC1/C=C\OC2(C)Oc3c(C)c(O)c4c(O)c(c(/C=N\NC(=O)CC(=O)N/N=C/c5c6c(O)c7c(O)c(C)c8c(c7c5O)C(=O)C(C)(O/C=C/C(OC)C(C)C(OC(C)=O)C(C)C(O)C(C)C(O)C(C)/C=C/C=C(C)C(=O)N6)O8)c(O)c4c3C2=O)NC(=O)/C(C)=C\C=C/C(C)C(O)C(C)C(O)C(C)C(OC(C)=O)C1C (stereo unspecified)
inactive: [1] -4.5% | [2] 6.3% | [3] -2.2% | [4] -5.4% | [5] 6.75% | [6] -16.4%

Oc1ccccc1-c1cc(-c2ccccc2)nc(NCCCCNc2nc(-c3ccccc3)cc(-c3ccccc3O)n2)n1
inactive: [1] -5.05% | [2] -3.95% | [3] -14.7% | [4] -21.8% | [5] -1.75% | [6] -2.65%

COc1cc(O)c2c(c1)C(=O)c1cc(C)cc(O)c1C2=O
inactive: [1] -15.1% | [2] -22.9% | [3] -18.6% | [4] -21.1% | [5] -26.2% | [6] -10.8%

Cn1cnc(=S)c2ccccc21
inactive: [1] -11% | [2] -12.8% | [3] -18.3% | [4] -6.05% | [5] 0.8% | [6] -29.1%

CC(C)CCCC(C)C1CCC2C3CC=C4CCCCC4(C)C3CCC12C (stereo unspecified)
inactive: [1] -22.4% | [2] -4.25% | [3] -3.85% | [4] -5.45% | [5] -5.05% | [6] -23.6%

COC(c1ccc(C(C)(C)C)cc1)(c1ccc(C(C)(C)C)cc1)c1cc(C(O)(c2cc(C(OC)(c3ccc(C(C)(C)C)cc3)c3ccc(C(C)(C)C)cc3)c(C)cc2C)c2cc(C(OC)(c3ccc(C(C)(C)C)cc3)c3ccc(C(C)(C)C)cc3)c(C)cc2C)c(C)cc1C
inactive: [1] -26.8% | [2] -12.7% | [3] -12.8% | [4] 13.8% | [5] -17.8% | [6] -9.05%

O=C1CCCCCCCS(=O)(=O)C1
inactive: [1] -8.55% | [2] -0.05% | [3] -4.75% | [4] -19.6% | [5] -4.95% | [6] -0.2%

CC(/C=C/C(=O)c1sc(C(N)=S)nc1C)=C\c1ccccc1
inactive: [1] 4.55% | [2] -13.1% | [3] -6.8% | [4] 10.8% | [5] -5.8% | [6] 22.2%

C1CCSCCCCSCCCCSCCCCSC1
inactive: [1] 20.4% | [2] 18% | [3] 23.4% | [4] 6.5% | [5] 16.9% | [6] 35.8%

Nc1ncnc2c1nnn2C1C=CC(COS(N)(=O)=O)C1 (stereo unspecified)
inactive: [1] 12.2% | [2] 3.75% | [3] 3.7% | [4] -6% | [5] 8.25% | [6] 18.6%

Cc1c(/C=N/O)nc2ccccc2c1C(=O)O
inactive: [1] -15.1% | [2] -9.25% | [3] -6.5% | [4] -24.1% | [5] -3.85% | [6] -28.9%

CNc1c(F)cc(C(=O)O)cc1F
inactive: [1] -8.35% | [2] 4.5% | [3] -0.25% | [4] -16.4% | [5] -32.6% | [6] 2.15%

S=c1nc[nH]c2nc(Cl)[nH]c12
inactive: [1] -5.45% | [2] -18.6% | [3] -21.6% | [4] -0.25% | [5] -26.6% | [6] 4%

Cc1cccc(C)[n+]1[O-]
inactive: [1] 1.6% | [2] 5.25% | [3] -6.9% | [4] -38.8% | [5] 16.5% | [6] 0.65%

COC(=O)C1c2ccc(C)cc2-c2cc(C)ccc21
inactive: [1] 16.5% | [2] -36.9% | [3] 8.55% | [4] 17.4% | [5] 26.4% | [6] 32.6%

COC(=O)C1C(C)(C(=O)OC)N=NC1(c1ccccc1)c1ccccc1 (stereo unspecified)
inactive: [1] 7.85% | [2] -1.05% | [3] -7.55% | [4] 16% | [5] 19.8% | [6] -3.4%

O=[N+]([O-])[C@@H]1C[C@@H]2C=C[C@H]1CC2
inactive: [1] 10.1% | [2] 0.2% | [3] 2.6% | [4] -1.3% | [5] 0.3% | [6] 0.15%

Cc1ccc(S(=O)(=O)c2c(N)c3nc4ccccc4n3c3nc4ccccc4nc23)cc1
inactive: [1] 21.4% | [2] -10.3% | [3] -5.2% | [4] 25.7% | [5] -0.45% | [6] 13.1%

ClCC[n+]1ccc2ccccc2c1
inactive: [1] 3.95% | [2] 11.6% | [3] -13.4% | [4] -13.8% | [5] -9.05% | [6] -10.7%

C=CCNC(=S)Nc1cc(Cl)ccc1OC
inactive: [1] 6.15% | [2] 8.45% | [3] -2.45% | [4] -5.45% | [5] 1.2% | [6] 7.1%
